This note sets out measurements from PubChem BioAssay (NCATS).

The structures appear in SMILES notation. Records with an inconclusive call do not appear. Activity calls are given as the source filed them. Unless noted, calls follow the shape of the dose curve; as a rule, active = well fitted curve in the direction sought with a large enough effect; inconclusive = small, poorly fitted or top-dose-only effect, or another doubt; inactive = no such curve, though single readings can be large; an effect the other way counts as inactive or inconclusive.

Assay [1] in a line: AP1 Signaling Pathway (AID 357; active = well fitted curve in either direction with a large enough effect, not every such curve was filed as active;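 also: ME-180 reporter cells stimulated with EGF at its EC50 level; % is scaled to controls: 0 for no effect and ±100 for the full control effect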). To be noted: ME-180 AP-1-bla reporter, EGF-induced, beta-lactamase ratio, 5 h. The gist of the method:
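Titration-series screen for positive or negative modulators of EC50 EGF-induced signaling in ME-180 cells carrying an AP-1-driven beta-lactamase reporter. After 5 hours at 37 degrees Celsius, CCF4 460nm/530nm emission ratio gave %Activity; AC50 values derived.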

Assay [2] concerns the target Cytochrome P450 1A2 (Homo sapiens) (UniProt P05177). The experiment in a line: p450-cyp1a2 (AID 410; calls by dose curve; also: potency is read from the fitted curve at half-maximal effect). Particulars: recombinant CYP1A2, luciferin-ME demethylation, luminescence; series mostly up to 57 µM. The method in brief:
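Read-out is luminescence from luciferin produced by CYP1A2 demethylation of Luciferin-ME (100uM, at Km). Detection reagent stopped the 60 min NADPH-dependent reaction; signals were normalized to 57 uM furafylline.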

Assay [3] can be described thus: Stat Signaling Pathway (AID 446; active = well fitted curve in either direction with a large enough effect, not every such curve was filed as active;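 also: ME-180 cervical cancer cells given 40 pM IL-6 alongside compound; SIE-controlled beta-lactamase reporter measured as 460/530 nm FRET emission ratio; % is scaled to controls: 0 for no effect and ±100 for the full control effect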). Particulars: ME-180 (cervical carcinoma) SIE beta-lactamase reporter, IL-6 stimulated, 5 h. The gist of the method:
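FRET read-out (405 nm excitation, 460/530 nm emission) of a beta-lactamase reporter under a STAT-inducible element in ME-180 cervical carcinoma cells. Cells with compound receive 40 pM IL-6 for 5 h. Values are normalised to AC90 stimulation and AC90 JAK-inhibitor controls.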

Assay [4] has as its target Glucocorticoid receptor (Homo sapiens) (UniProt P04150). The assay can be described thus: GR-GFP Redistribution (AID 450;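 active = compounds whose dose series gives a full or clear partial fitted curve of increased nuclear translocation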; also: potency is read from the fitted curve at half-maximal effect). Particulars: U2OS GR-GFP nuclear translocation, laser cytometry, 2 h.
The target is the same in assay [5]. The assay can be described thus: GR-EFC Redistribution (AID 451; calls by dose curve; also: potency is read from the fitted curve at half-maximal effect). To be noted: CHO-K1 GR-EFC translocation, beta-gal luminescence, 2 h. The gist of the method:
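Translocation of GR-ED fusion to nuclear EA restores b-gal, read by luminescence after 1 h room-temperature detection. Engineered CHO-K1 biosensor cells, 1,000/well, exposed 2 h at 37 C to titrations up to 46 uM final.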

The target of assay [6] is 3',5'-cyclic-AMP phosphodiesterase 4B (Homo sapiens) (UniProt Q07343). The experiment in a line: qHTS Assay for Inhibitors of PDE-IV (AID 607; active = well fitted activation curve with a large enough effect in the main read-out, with a control signal flat, not every such curve was filed as active; also: % of control where 0% means no effect). Particulars: HEK293 ACTOne CNG channel cells, membrane potential fluorescence; series mostly up to 22.9 µM. The gist of the method:
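Cell-based read-out of cAMP via a modified cyclic nucleotide-gated channel and membrane potential dye (535/590 nm) in HEK293 cells expressing PDE4 endogenously. Compounds tested up to 22.9 uM final; 100 uM RO 20-1724 reference.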

For assay [7], the target named is Cytochrome P450 3A4 (Homo sapiens) (UniProt P08684). The assay can be described thus: qHTS Assay for Activators of Cytochrome P450 3A4 (AID 885). Also: nearly all actives have a fitted effect of over 65% in size. Particulars: recombinant CYP3A4, Luciferin-PPXE luminescence, 60 min; series mostly up to 57.1 µM. The gist of the method: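 Luminescent readout of luciferin formed from 25 uM Luciferin-PPXE (KM level) by 20 nM CYP3A4 in 200 mM KPO4, with 60 min NADPH-driven reaction at room temperature after 10 min compound exposure. Ketoconazole (57 uM) defined 100% inhibition.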

The target of assay [8] is Cytochrome P450 2D6 (Homo sapiens) (UniProt P10635). The experiment in a line: qHTS Assay for Inhibitors and Substrates of Cytochrome P450 2D6 (AID 891). Also: potency is read from the fitted curve at half-maximal effect; nearly all actives have a fitted effect of over 60% in size. Particulars: recombinant CYP2D6, luciferin-ME EGE luminescence; series mostly up to 57.1 µM. The gist of the method:
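Luminescent read-out of luciferin formed by 5 nM human CYP2D6 demethylating 30 uM Luciferin-ME EGE (Km level) over 60 min at room temperature after NADPH regeneration addition. Data normalized to full inhibition by 1.43 uM quinidine.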
(Quantitative high-throughput screening tests each substance at several concentrations.)

Assay [9] has as its target Cytochrome P450 2C19 (Homo sapiens) (UniProt P33261). The assay can be described thus: qHTS Assay for Inhibitors and Substrates of Cytochrome P450 2C19 (AID 899). Also: potency is read from the fitted curve at half-maximal effect; nearly all actives have a fitted effect of over 60% in size. To be noted: recombinant CYP2C19, luciferin-H EGE luminescence; series mostly up to 57.1 µM. The gist of the method:
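5nM enzyme + 10uM Luciferin-H EGE (=KM), 50mM KPO4; cpd pin-transferred, 10 min 37C; NADPH regen, 60 min 37C; stopped w/ luciferin detection reagent, 20 min; luminescence. Normalized to 57uM ketoconazole (AC100).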

Assay [10] is described as follows: qHTS Assay for Lipid Storage Modulators (AID 1519; calls by dose curve). Particulars: Drosophila S3 cells, BODIPY lipid droplet/cell ratio, laser cytometry, cells loaded with oleic acid. The method in brief: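 Cells seeded at 5,000 per well were treated with compounds over a concentration series and loaded with oleic acid (400 uM, as added). Lipid droplet fluorescence (488 nm excitation, 500-530 nm channel) was read by laser-scanning cytometry and normalized to 20 uM Triacsin C.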

In assay [11] the test system is Zika virus NS2B-NS3 protease. The experiment in a line: Primary screen GU AMC qHTS for Zika virus inhibitors (AID 1347154).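 Also: 0% = no-inhibitor control and -100% = no-enzyme control; nearly all actives have a fitted effect of over 70% in size.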 Particulars: Zika NS2B-NS3 unlinked protease, AMC fluorogenic substrate; series mostly up to 54.1 µM. The gist of the method: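 Fluorogenic AMC-substrate cleavage by noncovalent NS2B-NS3 protease complex (25 nM, pH 8.0 Tris buffer with Tween 20) followed for 15 minutes at room temperature (~20% conversion). Percent inhibition from ex340/em450 signal change, fitted by 4-parameter Hill equation.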

The nature of assay [12]: Primary qHTS for small molecule stabilizers of the endoplasmic reticulum resident proteome: Secreted ER Calcium Modulated Protein (SERCaMP) assay (AID 1508630). Also: % is scaled to controls: 0 for no effect and ±100 for the full control effect. To be noted: SH-SY5Y GLuc-SERCaMP (Gaussia luciferase released on ER calcium loss) secretion, thapsigargin, luminescence; series mostly up to 38.4 µM. The gist of the method: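 The SH-SY5Y reporter protocol was run at 3 concentrations up to 38.3 uM (primary) or 11 concentrations (follow-up): 16 h compound, 100 nM thapsigargin for 4 h, then extracellular luciferase luminescence.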

The nature of assay [13]: NFAT Signaling Pathway (AID 444; active = well fitted curve in either direction with a large enough effect, not every such curve was filed as active;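 also: carbachol stimulus at about its EC50 of 1 µM final; % is scaled to controls: 0 for no effect and ±100 for the full control effect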). To be noted: Jurkat NFAT-bla M1, carbachol, beta-lactamase ratio, 5 h; at 38 µM (top of the series). The gist of the method:
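Read-out: CCF4 FRET ratio (460 nm/530 nm) after 1 h RT dye loading, used for %activity and AC50 from titration series. Cells: Jurkat NFAT-β-lactamase/M1 line, treated with compound plus 1 uM carbachol for 5 h, 37 °C.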

The target of assay [14] is Mitogen-activated protein kinase 10 (Mus musculus) (UniProt Q61831). The assay can be described thus: JNK3 AlphaScreen Assay (AID 530; active = well fitted curve in either direction with a large enough effect, not every such curve was filed as active). To be noted: JNK3 lysate, c-Jun phosphorylation; series mostly up to 57.1 µM. The gist of the method:
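Kinase buffer: 20 mM Tris-HCl pH 7.6, 10 mM MgCl2, 1 mM DTT, 0.1 mM Na3VO4, 0.01% Tween-20; ATP 10 uM. Substrate biotin-GST-cJun(1-79), enzyme from activated HepG2 lysates. Detection by Ser73 phospho-antibody AlphaScreen.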
For orientation: Alpha assays give light when donor and acceptor beads are brought close together.

The target in assay [15] is Guanine nucleotide-binding protein G(i) subunit alpha-1 (Homo sapiens) (UniProt P63096). The assay can be described thus: qHTS Assay for Inhibitors of RGS12 GoLoco Motif Activity (Green Fluorophore) (AID 879).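 Also: 0% = labeled peptide with Gαi1 and full inhibition = labeled peptide alone without protein; negative values mean loss of peptide binding seen as reduced polarization.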 Particulars: Galphai1/FITC-RGS12 GoLoco peptide, fluorescence polarization; series mostly up to 57.1 µM. The method in brief:
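A drop in FITC polarization marked displacement of the FITC-tagged RGS12 GoLoco peptide (10 nM) from Gαi1 (50 nM). Compounds were incubated 10 min at room temperature in Tris pH 7.5 buffer containing 150 mM NaCl, 0.1 mM GDP and 0.05% NP40; unlabeled peptide titration served as control.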

Assay [16] can be described thus: qHTS Assay for Identification of Small Molecule Agonists for Thrombopoietin (TPO) Signaling Pathway (AID 917). Also: % is scaled to controls: 0 for no effect and ±100 for the full control effect. To be noted: TPO signaling pathway reporter cells, agonist qHTS, stimulated with TPO at its EC50; series mostly up to 38.5 µM. The gist of the method:
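Luciferase reporter (Glycoprotein IIb promoter) in IL-3-deprived Ba/F3 cells carrying human TPO receptor; compounds co-added with 26 pM TPO, incubated 24 h, 37 C. Steadylite luminescence measured after 10 min.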

Assay [17] deals with Muscarinic acetylcholine receptor M1 (Rattus norvegicus) (UniProt P08482). The experiment in a line: qHTS Assay for Antagonists of Acetylcholine Muscarinic M1 Receptor: Measurement of IP-One Response (AID 944). Also: nearly all actives have a fitted effect of over 75% in size. Particulars: CHO-M1 cells, IP-One HTRF, antagonist mode; series mostly up to 46.1 µM. The method in brief:
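Antagonism was measured as loss of carbachol-driven (EC80) IP1 accumulation in CHO cells carrying rat M1, using a homogeneous IP-One TR-FRET kit read at 620 and 665 nm.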

The target of assay [18] is Pyruvate kinase (Leishmania mexicana) (UniProt Q27686). The experiment in a line: qHTS Validation Assay for Inhibitors of Leishmania Mexicana Pyruvate Kinase (AID 945).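 Also: 0% = DMSO only neutral control wells.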 To be noted: purified L. mexicana pyruvate kinase, enzyme activity, E451W mutant enzyme; series mostly up to 57.5 µM. The method in brief:
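Mutant LmPYK (E451W), 0.2 nM, plus 0.5 mM PEP and 0.1 mM ADP in 50 mM imidazole pH 7.2 containing 0.01% Tween 20 and 0.05% BSA. Incubated 1 h at room temperature; luminescence via PKLight, normalized to DMSO.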

The target of assay [19] is Pyruvate kinase PKM (Homo sapiens) (UniProt P14618). The assay can be described thus: qHTS Assay for Activators of Human Muscle Pyruvate Kinase (AID 954; active = well fitted curve in the direction sought with a large enough effect, not every such curve was filed as active;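 also: 0% = uninhibited enzyme and -100% = no enzyme or full thiadiazolimine inhibition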). To be noted: purified human muscle pyruvate kinase, luciferase-coupled luminescence, 1 h; series mostly up to 57.5 µM. The method in brief:
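ATP production by PKM2 detected via luciferase luminescence after 1 h room-temperature reaction (0.1 nM enzyme, PEP at Km 0.5 mM, ADP 0.1 mM, pH 7.2 imidazole buffer). Inhibition scaled to no-enzyme control; activation referenced to 0.3 nM enzyme wells.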

For assay [20], the target named is Alpha-galactosidase A (Homo sapiens) (UniProt P06280). The experiment in a line: Counterscreen for Glucocerebrosidase Inhibitors: qHTS Assay for Human alpha-Galactosidase at pH 4.5 (AID 992). Also: 0% is about no effect. Particulars: purified enzyme, fluorogenic substrate; series mostly up to 76.9 µM. The method in brief:
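Fluorogenic 1536-well qHTS at pH 4.5 (citrate, Tween-20): 2 nM enzyme, 80 uM 4-MU-alpha-galactoside, 20 min room temperature, NaOH/glycine stop. Titration 0.7 nM to 77 uM, data normalized to no-enzyme and full-activity controls, Hill-fitted AC50.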

Assay [21] concerns the target alpha-glucosidase (Oryza sativa, rice) (UniProt Q653V4). The assay can be described thus: Counterscreen for Glucocerebrosidase Inhibitors: qHTS Assay for Rice alpha-Glucosidase at pH 5.0 (AID 997).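 Also: 0% = full activity with enzyme and -100% = basal without enzyme.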 To be noted: rice alpha-glucosidase enzyme activity; series mostly up to 76.9 µM. The gist of the method:
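Endpoint fluorogenic assay at pH 5.0: compounds (0.7 nM to 77 uM) titrated against 4 nM rice enzyme and 400 uM 4-MU-alpha-glucoside for 20 min at room temperature; NaOH/glycine stop, read ex 365/em 440 nm, Hill-fitted AC50.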
(Counterscreens check selectivity or assay interference.)

For assay [22], the target named is Ubiquitin carboxyl-terminal hydrolase 1 (Homo sapiens) (UniProt O94782). The assay can be described thus: Inhibitors of USP1/UAF1: Pilot qHTS (AID 504865).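 Also: rhodamine fluorescence freed from ubiquitin-rhodamine substrate followed over time; top concentration of the series differs between compounds; % is scaled to controls: 0 for no effect and ±100 for the full control effect; nearly all actives have a fitted effect of over 35% in size.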 To be noted: purified USP1/UAF1, Ub-rhodamine cleavage fluorescence; series mostly up to 114 µM. The method in brief: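 Deubiquitinase activity followed as kinetic rhodamine fluorescence release from 150 nM Ub-Rho. 1 nM USP1/UAF1 with compound, after 15 min room-temperature preincubation, in HEPES pH 7.8 buffer containing TCEP, EDTA, BSA and Tween-20.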

In assay [23] the target is DNA dC->dU-editing enzyme APOBEC-3G (Homo sapiens) (UniProt Q9HC16). The experiment in a line: qHTS for inhibitors of Vif-A3G interactions: Validation (AID 588379). Also: 0% is about no effect. Particulars: Vif-A3G protein interaction assay; series mostly up to 46.1 µM. The gist of the method: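 Yellow fluorescence (Ex 488, Em 500-530) of Vif-coexpressing HeLa A3G-eYFP cells, scanned by Acumen cytometer, reports blocked A3G degradation. Cells plated at 700/well overnight at 37 deg C before compound addition, then a further overnight compound incubation at 37 deg C.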

The mark [24] stands for this setting: measured here: cell count channel max response.
Setting [25] is: measured here: lipid channel max response.

Sequence of Glucocorticoid receptor (Homo sapiens) (P04150 whole entry, looked up): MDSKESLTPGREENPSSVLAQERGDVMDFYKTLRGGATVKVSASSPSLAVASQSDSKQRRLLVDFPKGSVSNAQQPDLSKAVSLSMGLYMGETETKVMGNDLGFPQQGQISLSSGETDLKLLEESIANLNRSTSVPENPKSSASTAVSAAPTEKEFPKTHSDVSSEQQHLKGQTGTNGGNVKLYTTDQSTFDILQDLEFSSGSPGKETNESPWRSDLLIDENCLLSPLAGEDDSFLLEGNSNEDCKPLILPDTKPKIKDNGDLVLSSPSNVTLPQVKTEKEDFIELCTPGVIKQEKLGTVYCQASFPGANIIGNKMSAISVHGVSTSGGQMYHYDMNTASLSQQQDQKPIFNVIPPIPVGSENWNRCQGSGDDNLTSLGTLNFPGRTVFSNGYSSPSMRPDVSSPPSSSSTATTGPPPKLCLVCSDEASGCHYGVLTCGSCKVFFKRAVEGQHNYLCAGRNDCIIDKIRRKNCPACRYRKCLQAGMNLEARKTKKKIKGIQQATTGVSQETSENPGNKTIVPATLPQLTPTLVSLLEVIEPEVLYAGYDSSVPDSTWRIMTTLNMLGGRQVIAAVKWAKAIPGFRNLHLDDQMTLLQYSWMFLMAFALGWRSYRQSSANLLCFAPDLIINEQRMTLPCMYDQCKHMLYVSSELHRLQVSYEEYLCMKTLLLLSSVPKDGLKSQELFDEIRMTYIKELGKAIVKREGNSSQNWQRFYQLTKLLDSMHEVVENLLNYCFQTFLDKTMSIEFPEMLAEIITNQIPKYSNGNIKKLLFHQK
Sequence of 3',5'-cyclic-AMP phosphodiesterase 4B (Homo sapiens) (Q07343 whole entry, looked up): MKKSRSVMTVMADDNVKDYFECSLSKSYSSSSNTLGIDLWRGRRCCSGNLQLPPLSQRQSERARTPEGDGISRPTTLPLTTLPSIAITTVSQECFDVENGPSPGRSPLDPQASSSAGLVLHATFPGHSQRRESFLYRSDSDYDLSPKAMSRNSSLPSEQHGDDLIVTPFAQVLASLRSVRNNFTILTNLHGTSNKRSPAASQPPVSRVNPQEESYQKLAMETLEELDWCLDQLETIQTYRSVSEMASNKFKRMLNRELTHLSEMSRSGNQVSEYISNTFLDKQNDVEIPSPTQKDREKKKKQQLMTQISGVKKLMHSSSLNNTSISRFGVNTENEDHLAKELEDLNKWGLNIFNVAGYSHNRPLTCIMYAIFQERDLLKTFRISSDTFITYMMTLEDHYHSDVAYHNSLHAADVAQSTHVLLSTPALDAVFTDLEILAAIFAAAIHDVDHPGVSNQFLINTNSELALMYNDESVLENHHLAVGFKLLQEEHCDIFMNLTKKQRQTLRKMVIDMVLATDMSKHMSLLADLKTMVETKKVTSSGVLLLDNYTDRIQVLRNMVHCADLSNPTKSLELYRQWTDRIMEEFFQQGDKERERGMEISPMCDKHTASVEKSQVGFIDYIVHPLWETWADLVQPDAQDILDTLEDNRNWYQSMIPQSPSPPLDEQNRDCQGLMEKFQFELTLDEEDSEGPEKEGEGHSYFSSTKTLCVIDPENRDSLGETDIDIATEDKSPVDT
Sequence of Ubiquitin carboxyl-terminal hydrolase 1 (Homo sapiens) (O94782 whole entry, looked up): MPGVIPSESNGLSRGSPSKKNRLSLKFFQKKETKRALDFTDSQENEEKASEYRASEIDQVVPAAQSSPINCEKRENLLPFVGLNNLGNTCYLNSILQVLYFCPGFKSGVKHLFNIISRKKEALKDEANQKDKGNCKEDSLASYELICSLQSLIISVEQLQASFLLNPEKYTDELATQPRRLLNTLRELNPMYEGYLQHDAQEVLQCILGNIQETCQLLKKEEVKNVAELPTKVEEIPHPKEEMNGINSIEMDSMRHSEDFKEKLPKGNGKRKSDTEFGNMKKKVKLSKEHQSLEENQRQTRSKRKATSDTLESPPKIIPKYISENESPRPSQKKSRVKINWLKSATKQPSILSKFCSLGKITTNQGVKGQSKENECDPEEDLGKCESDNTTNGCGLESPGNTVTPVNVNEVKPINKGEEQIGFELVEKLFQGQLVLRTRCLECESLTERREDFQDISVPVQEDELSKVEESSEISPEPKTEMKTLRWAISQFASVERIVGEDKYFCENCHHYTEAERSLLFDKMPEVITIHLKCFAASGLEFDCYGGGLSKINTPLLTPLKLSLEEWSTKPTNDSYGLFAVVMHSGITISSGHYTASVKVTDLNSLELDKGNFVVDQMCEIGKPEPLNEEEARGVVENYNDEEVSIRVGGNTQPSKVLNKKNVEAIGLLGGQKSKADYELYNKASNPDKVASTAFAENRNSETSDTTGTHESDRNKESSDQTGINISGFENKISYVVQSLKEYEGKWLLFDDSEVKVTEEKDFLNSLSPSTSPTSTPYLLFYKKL
Sequence of Alpha-galactosidase A (Homo sapiens) (P06280 whole entry, looked up): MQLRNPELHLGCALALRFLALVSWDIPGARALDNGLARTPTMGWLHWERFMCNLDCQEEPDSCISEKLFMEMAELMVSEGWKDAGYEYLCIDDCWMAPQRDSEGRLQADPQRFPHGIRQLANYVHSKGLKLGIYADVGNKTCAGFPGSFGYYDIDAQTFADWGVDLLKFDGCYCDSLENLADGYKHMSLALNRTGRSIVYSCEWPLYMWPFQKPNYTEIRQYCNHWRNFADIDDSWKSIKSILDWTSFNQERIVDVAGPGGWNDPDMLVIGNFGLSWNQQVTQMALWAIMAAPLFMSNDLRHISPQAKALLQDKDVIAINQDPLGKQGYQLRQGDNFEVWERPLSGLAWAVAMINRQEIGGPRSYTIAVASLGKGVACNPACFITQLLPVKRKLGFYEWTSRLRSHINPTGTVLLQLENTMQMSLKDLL
Sequence of Cytochrome P450 1A2 (Homo sapiens) (P05177 whole entry, looked up): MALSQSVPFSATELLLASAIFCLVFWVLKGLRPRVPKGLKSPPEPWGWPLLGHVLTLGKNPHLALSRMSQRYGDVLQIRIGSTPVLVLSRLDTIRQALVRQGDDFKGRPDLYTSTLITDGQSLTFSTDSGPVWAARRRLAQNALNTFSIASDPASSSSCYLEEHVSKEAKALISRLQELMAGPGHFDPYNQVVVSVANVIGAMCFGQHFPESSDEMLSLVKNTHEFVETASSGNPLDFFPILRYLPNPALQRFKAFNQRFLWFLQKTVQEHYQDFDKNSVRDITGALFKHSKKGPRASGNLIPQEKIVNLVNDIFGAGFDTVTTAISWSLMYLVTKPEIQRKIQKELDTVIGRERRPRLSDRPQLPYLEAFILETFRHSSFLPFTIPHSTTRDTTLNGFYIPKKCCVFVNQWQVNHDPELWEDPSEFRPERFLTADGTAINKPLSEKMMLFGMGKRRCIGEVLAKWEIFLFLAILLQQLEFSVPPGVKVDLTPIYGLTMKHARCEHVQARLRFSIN
Sequence of Pyruvate kinase PKM (Homo sapiens) (P14618 whole entry, looked up): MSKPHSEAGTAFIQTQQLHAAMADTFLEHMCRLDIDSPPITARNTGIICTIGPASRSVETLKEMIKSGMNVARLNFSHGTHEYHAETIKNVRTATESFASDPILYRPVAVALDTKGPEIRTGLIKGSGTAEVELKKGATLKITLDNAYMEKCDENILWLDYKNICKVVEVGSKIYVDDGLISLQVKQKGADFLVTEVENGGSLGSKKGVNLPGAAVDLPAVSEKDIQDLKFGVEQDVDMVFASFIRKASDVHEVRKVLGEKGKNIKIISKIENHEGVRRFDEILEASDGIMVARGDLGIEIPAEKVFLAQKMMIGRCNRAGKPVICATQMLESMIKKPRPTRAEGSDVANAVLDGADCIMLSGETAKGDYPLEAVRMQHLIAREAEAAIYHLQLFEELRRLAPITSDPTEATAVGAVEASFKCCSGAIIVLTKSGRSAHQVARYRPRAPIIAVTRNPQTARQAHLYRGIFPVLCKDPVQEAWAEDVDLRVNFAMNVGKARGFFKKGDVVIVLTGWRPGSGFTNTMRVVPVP
Sequence of Cytochrome P450 3A4 (Homo sapiens) (P08684 whole entry, looked up): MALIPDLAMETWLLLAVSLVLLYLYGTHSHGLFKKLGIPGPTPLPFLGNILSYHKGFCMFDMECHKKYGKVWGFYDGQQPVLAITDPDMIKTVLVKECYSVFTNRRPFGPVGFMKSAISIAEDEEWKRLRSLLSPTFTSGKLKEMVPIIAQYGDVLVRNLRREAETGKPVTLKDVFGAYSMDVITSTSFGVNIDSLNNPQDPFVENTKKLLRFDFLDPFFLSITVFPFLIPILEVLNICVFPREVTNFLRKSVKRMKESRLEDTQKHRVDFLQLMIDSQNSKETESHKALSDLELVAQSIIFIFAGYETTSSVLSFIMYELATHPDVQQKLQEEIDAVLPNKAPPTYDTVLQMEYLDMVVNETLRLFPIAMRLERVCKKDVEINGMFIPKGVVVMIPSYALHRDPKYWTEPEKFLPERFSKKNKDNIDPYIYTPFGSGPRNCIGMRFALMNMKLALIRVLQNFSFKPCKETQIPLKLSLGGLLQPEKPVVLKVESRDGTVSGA
Sequence of Cytochrome P450 2C19 (Homo sapiens) (P33261 whole entry, looked up): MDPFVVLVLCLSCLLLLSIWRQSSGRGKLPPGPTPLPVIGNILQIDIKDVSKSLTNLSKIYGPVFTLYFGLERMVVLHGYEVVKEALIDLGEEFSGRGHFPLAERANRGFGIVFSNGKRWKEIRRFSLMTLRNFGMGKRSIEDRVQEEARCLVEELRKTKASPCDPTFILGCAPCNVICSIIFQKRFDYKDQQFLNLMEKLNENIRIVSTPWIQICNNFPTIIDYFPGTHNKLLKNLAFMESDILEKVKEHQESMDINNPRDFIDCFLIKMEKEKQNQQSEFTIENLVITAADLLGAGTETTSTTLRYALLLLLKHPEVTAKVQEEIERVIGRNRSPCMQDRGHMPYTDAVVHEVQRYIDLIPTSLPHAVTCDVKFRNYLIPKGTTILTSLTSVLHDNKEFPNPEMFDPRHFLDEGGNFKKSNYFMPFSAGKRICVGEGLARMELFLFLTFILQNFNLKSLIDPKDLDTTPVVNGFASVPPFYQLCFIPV

Consider `CC[N+](C)(CC)CCC[n+]1c(-c2ccccc2)c2cc(N)ccc2c2ccc(N)cc21`, for which the activity change, negative = inhibition in assay [1] (at 17.2 µM (top of the series)) is 5.27% (inactive); in [10] (at 25.7 µM (top of the series)) it was 0.117% (inactive). For the same molecule, the Potency in [2] is 12.6 µM (active); in [4], > 20.6 µM (inactive); in assay [5], > 20.6 µM (inactive); in [8], 6.31 µM (active); in [9], 1.58 µM (active). Further, in [3] (at 17.2 µM (top of the series)), the activity, negative = inhibition is -13.1% (inactive). Besides, the Potency result in assay [6], in assay [7], in assay [11] and in assay [12] was “inactive” throughout. For the same molecule, the figures for the max response in assay [10] (setting [24]) and in [10] (setting [25]) were -4.14% and -3.68%, respectively.
For `N[C@@H]1CCN(O)C1=O`, the results for the activity change, negative = inhibition in [1] (at 38 µM (top of the series)), in [13] and in assay [10] (at 57.5 µM (top of the series)) were 18.2% (inactive), 0.992% (inactive) and 4.58% (inactive), respectively. For the same molecule, the activity, negative = inhibition in assay [3] (at 38 µM (top of the series)) is 21.4% (inactive). Moreover, the Potency in assay [4] and in assay [5] was > 46 µM (inactive) in each case. The Potency result in assay [14], in assay [6], in assay [16], in [17], in assay [18] and in assay [22] was “inactive” in each case. Also, the Potency entry in assay [23], in assay [11] and in assay [12] was “inactive” in each case. Also, the molecule was classed as inactive in assay [15], in assay [19], in assay [20] and in [21]. The max response in assay [10] (setting [24]) came out at 18.8%; in assay [10] (setting [25]), 25.6%.
